Test results published in PubChem BioAssay (Tox21).
Inconclusive results are not listed. Calls of active or inactive are those of the source. Unless noted, the call rests on the fitted dose curve; in most records, active means well fitted curve in the direction sought with a large enough effect in the repeat runs; inconclusive means weak or mixed curves; inactive means no such curve, though single readings can be large; an effect the other way counts as inactive or inconclusive.

What was measured:
[1] = qHTS assay to identify small molecule antagonists of the thyroid receptor (TR) signaling pathway (AID 743065); further: series mostly up to about 70 µM; nearly all actives have a fitted effect of over 55% in size
Procedure, shortened: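 GH3.TRE-Luc rat pituitary cells (two TREs driving luciferase) were dosed with compound, then stimulated with 1 nM T3 (final) for 23.5 h at 37 C. ONE-Glo luminescence was the read-out, with CellTiter-Fluor fluorescence as the cytotoxicity counter-screen.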

[2] = system: thyroid hormone receptor (rat, GH3 cells); experiment: qHTS assay to identify small molecule agonists of the thyroid receptor (TR) signaling pathway (AID 743066; calls by dose curve)
[3] = biological target: Estrogen receptor (Homo sapiens) (UniProt P03372); experiment: qHTS assay to identify small molecule antagonists of the estrogen receptor alpha (ER-alpha) signaling pathway (AID 743069; active means well fitted curve in the direction sought with a large enough effect in the signal ratio in the repeat runs, not every such curve was filed as active; the % refers to the signal ratio)
Sequence of Estrogen receptor (Homo sapiens) (P03372 whole entry, looked up): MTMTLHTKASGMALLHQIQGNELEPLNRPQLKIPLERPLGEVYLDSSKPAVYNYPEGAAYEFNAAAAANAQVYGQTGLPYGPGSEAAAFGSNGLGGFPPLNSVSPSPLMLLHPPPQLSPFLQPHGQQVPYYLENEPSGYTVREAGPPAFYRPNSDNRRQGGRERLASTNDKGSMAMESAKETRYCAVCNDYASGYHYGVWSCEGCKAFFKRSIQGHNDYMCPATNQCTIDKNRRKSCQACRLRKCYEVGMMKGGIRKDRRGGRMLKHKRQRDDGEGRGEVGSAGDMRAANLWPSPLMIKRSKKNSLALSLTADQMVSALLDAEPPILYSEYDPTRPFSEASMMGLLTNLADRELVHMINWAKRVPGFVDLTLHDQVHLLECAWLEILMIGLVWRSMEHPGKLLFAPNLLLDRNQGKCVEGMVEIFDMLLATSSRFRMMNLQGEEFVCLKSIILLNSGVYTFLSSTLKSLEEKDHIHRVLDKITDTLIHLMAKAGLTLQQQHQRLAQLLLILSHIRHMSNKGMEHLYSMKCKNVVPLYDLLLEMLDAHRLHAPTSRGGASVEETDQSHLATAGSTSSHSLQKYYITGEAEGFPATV
Procedure, shortened: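 Reporter cells (ER-alpha-bla, HEK293 background) are conditioned overnight in stripped-serum medium (2% charcoal-stripped FBS). Compound and 17beta-estradiol exposure runs 18 hr at 37C, 5% CO2.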

[4] = qHTS assay to identify small molecule antagonists of the estrogen receptor alpha (ER-alpha) signaling pathway - cell viability counter screen (AID 743074; calls by dose curve;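 further: HEK293 cells carrying ER-alpha-UAS-bla reporter stimulated with 17beta-estradiol; nearly all actives have a fitted effect of over 45% in size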)
[5] = biological target: Estrogen receptor (Homo sapiens) (UniProt P03372); experiment: qHTS assay to identify small molecule agonists of the estrogen receptor alpha (ER-alpha) signaling pathway (AID 743075; calls by dose curve;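 further: HEK293 GripTite cells with ER-alpha and UAS-driven beta-lactamase reporter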)
[6] = biological target: Estrogen receptor (Homo sapiens) (UniProt P03372); experiment: qHTS assay to identify small molecule agonists of the estrogen receptor alpha (ER-alpha) signaling pathway using the BG1 cell line (AID 743079); further: nearly all actives have a fitted effect of over 20% in size
[7] = qHTS assay to identify small molecule antagonists of the estrogen receptor alpha (ER-alpha) signaling pathway using the BG1 cell line (AID 743080; calls by dose curve;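 further: BG1 cells stimulated with 17beta-estradiol alongside compound; series mostly up to about 70 µM; nearly all actives have a fitted effect of over 25% in size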)
Procedure, shortened: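 Readout is ONE-Glo luminescence, taken 30 min at room temperature after reagent addition, preceded by a CellTiter-Fluor viability read; BG1-Luc-4E2 cells had received compound and 17beta-estradiol for 21.5 h at 37 C.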

[8] = qHTS assay to identify small molecule antagonists of the estrogen receptor alpha (ER-alpha) signaling pathway using the BG1 cell line - cell viability counter screen (AID 743081);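 further: compound given together with 17beta-estradiol as the ER stimulus; series mostly up to about 70 µM; nearly all actives have a fitted effect of over 45% in size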
Aromatase (Homo sapiens) = Aromatase (Homo sapiens) (UniProt P11511); experiment: qHTS assay to identify aromatase inhibitors (AID 743083); further: series mostly up to about 70 µM; nearly all actives have a fitted effect of over 55% in size
Sequence of Aromatase (Homo sapiens) (P11511 whole entry, looked up): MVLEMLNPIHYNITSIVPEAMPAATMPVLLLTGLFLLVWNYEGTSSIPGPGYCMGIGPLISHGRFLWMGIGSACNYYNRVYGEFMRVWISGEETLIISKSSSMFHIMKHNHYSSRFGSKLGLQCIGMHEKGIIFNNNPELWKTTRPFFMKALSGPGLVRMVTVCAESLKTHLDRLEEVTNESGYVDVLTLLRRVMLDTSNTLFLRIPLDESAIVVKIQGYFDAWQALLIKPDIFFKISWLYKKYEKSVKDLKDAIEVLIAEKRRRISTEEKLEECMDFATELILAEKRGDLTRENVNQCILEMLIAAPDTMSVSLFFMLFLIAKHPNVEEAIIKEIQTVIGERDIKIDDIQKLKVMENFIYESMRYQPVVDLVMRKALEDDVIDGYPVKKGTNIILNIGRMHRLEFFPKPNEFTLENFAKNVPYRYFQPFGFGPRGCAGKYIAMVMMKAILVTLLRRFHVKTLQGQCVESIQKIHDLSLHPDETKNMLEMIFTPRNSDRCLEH

[9] = qHTS assay to identify aromatase inhibitors - cell viability counter screen (AID 743084);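 further: cells stimulated with testosterone during compound exposure; nearly all actives have a fitted effect of over 55% in size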
[10] = biological target: Aryl hydrocarbon receptor (Homo sapiens) (UniProt P35869); experiment: qHTS assay to identify small molecule that activate the aryl hydrocarbon receptor (AhR) signaling pathway (AID 743085);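 further: HG2L7.5c1 human HepG2 liver cells with stably integrated DRE-driven firefly reporter; series mostly up to about 70 µM; nearly all actives have a fitted effect of over 15% in size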
Sequence of Aryl hydrocarbon receptor (Homo sapiens) (P35869 whole entry, looked up): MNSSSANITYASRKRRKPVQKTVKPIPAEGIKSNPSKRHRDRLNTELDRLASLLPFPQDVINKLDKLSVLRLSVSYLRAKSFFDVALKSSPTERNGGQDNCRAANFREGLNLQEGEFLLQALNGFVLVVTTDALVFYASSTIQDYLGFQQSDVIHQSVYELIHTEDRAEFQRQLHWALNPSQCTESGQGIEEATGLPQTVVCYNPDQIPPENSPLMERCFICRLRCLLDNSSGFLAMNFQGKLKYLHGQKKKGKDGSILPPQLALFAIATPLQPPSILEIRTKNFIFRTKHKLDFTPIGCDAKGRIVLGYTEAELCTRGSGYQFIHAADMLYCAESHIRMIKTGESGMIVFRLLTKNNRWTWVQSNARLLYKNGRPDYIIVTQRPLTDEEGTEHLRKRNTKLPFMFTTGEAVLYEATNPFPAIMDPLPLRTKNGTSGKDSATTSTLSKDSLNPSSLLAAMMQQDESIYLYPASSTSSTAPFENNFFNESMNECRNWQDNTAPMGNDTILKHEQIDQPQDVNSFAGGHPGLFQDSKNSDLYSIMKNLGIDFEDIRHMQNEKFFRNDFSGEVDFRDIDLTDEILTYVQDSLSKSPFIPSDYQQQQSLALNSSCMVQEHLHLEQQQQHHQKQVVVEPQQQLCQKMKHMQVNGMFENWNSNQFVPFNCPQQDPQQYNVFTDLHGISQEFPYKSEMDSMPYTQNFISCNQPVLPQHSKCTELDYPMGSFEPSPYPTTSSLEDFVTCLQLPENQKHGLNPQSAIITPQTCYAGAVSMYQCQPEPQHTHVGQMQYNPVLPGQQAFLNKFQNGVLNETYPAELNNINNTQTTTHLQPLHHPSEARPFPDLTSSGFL
Procedure, shortened: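 Steps: seed HepG2-AhR-luc cells; allow 5 h at 37C; pin-transfer test compound or vehicle; incubate 24 h at 37C; add viability dye (30 min, 37C) and read fluorescence; add luciferase substrate (30 min, RT) and read luminescence.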

[11] = qHTS assay to identify small molecule that activate the aryl hydrocarbon receptor (AhR) signaling pathway - cell viability counter screen (AID 743086);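 further: HepG2 liver cells carrying the AhR DRE luciferase reporter; series mostly up to about 70 µM; nearly all actives have a fitted effect of over 45% in size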
Procedure, shortened: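 HepG2-AhR-luc (HG2L7.5c1) cells, 4000/well, treated 24 h at 37 C with compound; viability measured as CellTiter-Fluor fluorescence after 30 min in the same wells as the luciferase read.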

[12] = biological target: Peroxisome proliferator-activated receptor gamma (Homo sapiens) (UniProt P37231); experiment: qHTS assay to identify small molecule agonists of the peroxisome proliferator-activated receptor gamma (PPARg) signaling pathway (AID 743094; active means well fitted activation curve with a large enough effect in the signal ratio in the repeat runs, not every such curve was filed as active; the % refers to the signal ratio)
Sequence of Peroxisome proliferator-activated receptor gamma (Homo sapiens) (P37231 whole entry, looked up): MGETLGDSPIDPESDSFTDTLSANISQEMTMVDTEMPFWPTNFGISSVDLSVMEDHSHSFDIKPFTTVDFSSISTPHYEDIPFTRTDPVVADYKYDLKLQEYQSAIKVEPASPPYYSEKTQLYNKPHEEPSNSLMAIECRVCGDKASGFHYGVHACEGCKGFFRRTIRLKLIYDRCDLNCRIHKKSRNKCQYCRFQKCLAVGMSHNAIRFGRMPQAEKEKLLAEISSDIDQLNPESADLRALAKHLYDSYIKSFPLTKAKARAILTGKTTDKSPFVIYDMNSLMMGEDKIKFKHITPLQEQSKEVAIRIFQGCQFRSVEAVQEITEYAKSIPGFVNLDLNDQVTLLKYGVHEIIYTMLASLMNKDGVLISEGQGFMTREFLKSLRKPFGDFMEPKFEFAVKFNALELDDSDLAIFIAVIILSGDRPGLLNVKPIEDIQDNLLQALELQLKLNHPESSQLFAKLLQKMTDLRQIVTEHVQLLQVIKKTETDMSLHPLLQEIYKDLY
Procedure, shortened: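 Compounds dissolved in DMSO were added to PPARg UAS-bla HEK293H cells for 17 h at 37C, and reporter expression was quantified by fluorescence intensity after 1 h with LiveBLAzer B/G FRET substrate.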

[13] = qHTS assay to identify small molecule antagonists of the peroxisome proliferator-activated receptor gamma (PPARg) signaling pathway - cell viability counter screen (AID 743194); further: nearly all actives have a fitted effect of over 55% in size
Procedure, shortened: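 Cytotoxicity counter screen in PPARg-bla HEK293H cells, same wells as reporter assay. Compounds plus 50 nM rosiglitazone (final) for 17 h at 37 C, then viability read by CellTiter-Glo luminescence.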

[14] = qHTS assay for small molecule agonists of the antioxidant response element (ARE) signaling pathway (AID 743202; active means well fitted activation curve with a large enough effect in the signal ratio in the repeat runs, not every such curve was filed as active; the % refers to the signal ratio)
Procedure, shortened: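 Agonist mode reporter screen: HepG2 cells with ARE-controlled beta-lactamase are incubated with test compounds for 16 h at 37 C, and beta-lactamase activity is measured as fluorescence of cleaved B/G FRET substrate.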

[15] = qHTS assay for small molecule activators of the heat shock response signaling pathway - cell viability counter screen (AID 743209); further: nearly all actives have a fitted effect of over 50% in size
Procedure, shortened: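 Readout: CellTiter-Glo luminescence, 30 min at room temperature. System: HSE-bla HeLa cells, 1500/well, plated overnight. Treatment: compounds in DMSO, 5 h at 37 C.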

[16] = qHTS assay for small molecule activators of the heat shock response signaling pathway (AID 743210; active means well fitted activation curve with a large enough effect in the signal ratio in the repeat runs, with a control signal flat, not every such curve was filed as active; the % refers to the signal ratio;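 further: HeLa cells with beta-lactamase reporter driven by heat shock elements; series mostly up to about 63 µM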)
Procedure, shortened: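 Quantitative high-throughput format using an engineered HeLa line in which heat shock response elements drive beta-lactamase; after 5 h with compound, cells received a B/G FRET substrate and fluorescence was read.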

[17] = qHTS assay to identify small molecule agonists of the peroxisome proliferator-activated receptor delta (PPARd) signaling pathway - cell viability counter screen (AID 743211); further: nearly all actives have a fitted effect of over 55% in size
Procedure, shortened: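 Viability of GeneBLAzer PPARd UAS-bla HEK293H cells was assessed after 17 h compound incubation at 37C, using CellTiter-Glo reagent added after the reporter read and luminescence recorded 30 min later.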

[18] = biological target: Peroxisome proliferator-activated receptor gamma (Homo sapiens) (UniProt P37231); experiment: qHTS assay to identify small molecule antagonists of the peroxisome proliferator-activated receptor gamma (PPARg) signaling pathway (AID 743191; calls by dose curve; further: series mostly up to about 63 µM; nearly all actives have a fitted effect of over 30% in size)
Procedure, shortened: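 GeneBLAzer PPARg UAS-bla HEK293H cells, 5 h post-plating, exposed to compounds 17 h at 37C. LiveBLAzer B/G FRET substrate added for 1 h at room temperature; beta-lactamase reporter read by fluorescence intensity.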

[19] = qHTS assay for small molecule agonists of the antioxidant response element (ARE) signaling pathway - cell viability counter screen (AID 743203; calls by dose curve; further: nearly all actives have a fitted effect of over 55% in size)
Procedure, shortened: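 Following 16 hrs of compound treatment at 37C, HepG2 cells with an ARE-controlled beta-lactamase gene were lysed with CellTiter-Glo. Luminescence was read after 30 min at room temperature.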

Measured: Potency

CC(=O)Nc1ccccc1
not listed: [18] | [19]
inactive: all other assays above

CCCCCC1=CCCC1=O
not listed: [16]
inactive: all other assays above

O=C(O)CCCC[C@@H]1SC[C@@H]2NC(=O)N[C@@H]21
inactive: all assays above

COc1ccc(Nc2ccccc2)c(C)c1
not listed: [16] | [18]
inactive: all other assays above

C#CCN(C)Cc1ccccc1
not listed: [18]
inactive: all other assays above

CN(C)CCCN
not listed: [18] | [19]
inactive: all other assays above

CCCCCCCC(=O)OC
not listed: [18]
inactive: all other assays above

CCc1cccc(C)c1N
not listed: [18] | [19]
inactive: all other assays above
